# Shiga inhibitor – A qHTS for Small Molecule Inhibitors of Shiga Toxin | Vero cells, Shiga toxin protein synthesis inhibition reporter | inhibition, % at 38.7 µM | 290,000 compounds, 9.2% hits | AID 2315, 2010; in the data active = inhibition mostly above about 28%, no sharp cut-off; inactive = mostly below about 43%
# Pf growth 96h – Primary qHTS for delayed death inhibitors of the malarial parasite plastid, 96 hour incubation; P. falciparum luciferase reporter growth, 96 h; 320,000 compounds, 6.9% hits; Potency, µM (doses to about 28.7 µM), usual class: inhibitors
#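 Parasite growth measured via integrated firefly luciferase reporter in P. falciparum. Infected erythrocytes at 2% hematocrit, 0.05% parasitemia final were treated 96 hours at 37 C under 5% CO2, and luminescence was read.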
# Marburg entry inh – qHTS for inhibitors of binding or entry into cells for Marburg Virus; Marburg virus pseudotyped entry inhibition, cell reporter; Potency, µM (doses to about 37.8 µM), hits mostly inhibitors; 300,000 compounds, 1.8% hits; calls by dose curve; tested in HEK293 cells
# CHX counter – Cycloheximide Counterscreen for Small Molecule Inhibitors of Shiga Toxin; cell reporter, cycloheximide protein synthesis inhibition counterscreen; max response, %; 300,000 compounds, 12% hits; AID 2314, 2010; in the data active = max response mostly above about 13%, no sharp cut-off; inactive = mostly below about 14%; also: read at 38.3 µM for the half of the compounds with a filed dose
# Pf growth 48h – Primary qHTS for delayed death inhibitors of the malarial parasite plastid, 48 hour incubation; 310,000 compounds, 5.9% hits; P. falciparum luciferase growth in erythrocytes, 48 h; Potency, µM (top dose mostly 28.7 µM), most hits filed as inhibitors
#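 A one-generation exposure of luciferase-tagged malaria parasites in RPMI 1640/Albumax erythrocyte culture, 37 C and 5% CO2. Inhibition is inferred from decreased luminescence after adding detection reagent.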
# LASV entry inh – qHTS for Inhibitors of binding or entry into cells for Lassa Virus; Potency, µM (titrated, usually from 37.9 µM), hits mostly inhibitors; Lassa virus pseudotype entry inhibition, cell reporter; 300,000 compounds, 1.2% hits; AID 540256, 2011; calls by dose curve; tested in HEK293 cells; also: nearly all actives have a fitted effect of over 50% in size
# A number is an active result; . = inactive; ? = inconclusive; / = no result given; ! = not confirmed by another sample. Rows were chosen to be rich in hits. Some 19% of all compounds tested hit in one or more screens of this group. Unless noted, calls follow the shape of the dose curve; as a rule, active = well fitted inhibition curve with a large enough effect; inconclusive = small, poorly fitted or top-dose-only effect, or another doubt; inactive = no such curve, though single readings can be large or run the other way.
SMILES,Shiga inhibitor,Pf growth 96h,Marburg entry inh,CHX counter,Pf growth 48h,LASV entry inh
Oc1ccc(C[C@H]2NCCc3cc(O)c(O)cc32)cc1O,.,?,2.82µM,.,?,?
COc1ccc(-c2cc(C(=O)Oc3ccc([N+](=O)[O-])cc3)c3ccccc3n2)cc1,.,13µM,.,.,.,.
Cc1cc(Cl)ccc1OCC(=O)Nc1ccccc1N1CCOCC1,.,?,?,.,.,8.91µM
Fc1ccc2c(c1)/C(=N/Nc1ccccn1)CCS2,58,.,.,30,?,.
CCOC(=O)c1c(C)[nH]c(C)c1S(=O)(=O)N1CCC(C(=O)N2CCN(c3ccc(F)cc3)CC2)CC1,/,/,/,/,/,.
COc1ccc(-c2cc(OC(=O)c3ccc(F)cc3)c3c(C)oc(C)c3c(=O)c2)cc1,.,10.4µM,/,.,?,/
CCCCOC(=O)c1ccc(NC(=O)c2cnc3ccc(C)cn3c2=O)cc1,/,/,.,/,/,/
CC1(C)CN=C(NCc2ccccc2Cl)S1,55.1,.,?,17.2,?,.
CCCC(O)(c1ccc(Cl)cc1)C(CN1CCOCC1)c1ccccc1 (configuration not stated),.,?,/,.,/,/
CCn1c(COc2cccc(C)c2)nc2ccccc21,.,?,.,21,?,?
Cn1cc(C(=O)NCc2ccc(F)cc2)cn1,.,.,?,.,.,.
COc1ccc(C(=O)/C=C/Sc2nc3ccccc3o2)cc1,135,.,?,51,?,.
CCOC(=O)c1ccc(NC(=O)/C=C/c2cccs2)cc1,109,?,?,46,?,?
C=CCc1cc(/C=N/n2cnnc2)cc(OCC)c1O,.,8.3µM,.,.,?,.
c1ccc2c(c1)[nH]c1c(N3CCC4(CC3)OCCO4)ncnc12,.,?,?,.,/,?
S=c1[nH]nc(-c2cc(-c3ccccc3)n[nH]2)n1/N=C/c1ccccc1,.,.,/,.,.,/
Cc1ccc(/C=N/NC(=O)CC2N=C(Cc3ccccc3)NNC2=O)cc1 (configuration not stated),/,/,.,/,/,.
O=C(/C=C/c1ccccc1Br)c1ccc2c(c1)OCO2,112,.,.,36,.,?
CCN(CC)S(=O)(=O)c1ccc(C)c(NCC(=O)Nc2ccc(C#N)c(Cl)c2)c1,.,5.2µM,?,.,?,?
NC(=O)C1CCN(CC(=O)Nc2ccccc2Sc2ccccc2)CC1,.,.,.,.,.,?
CN(C)c1ncc(S(=O)(=O)c2ccccc2)c(N)n1,.,.,.,.,.,.
COC(=O)CCCC1=CC2=CC(=O)C(C)(OC(=O)c3cccs3)C(=O)C2=CN1Cc1ccc2c(c1)OCO2 (configuration not stated),.,?,/,.,13µM,/
CC(C)N(Cc1nccn1C)C(=O)CCc1nnc(CCCc2ccccc2)o1,59,.,/,56,.,/
Cc1cc2cc(C)c(NCCNC(=O)c3ccccc3Cl)nc2cc1C,.,?,?,.,?,.
N#Cc1ccc(NC(=O)CN2CCN(c3ccccn3)CC2)cc1,.,.,/,.,.,/
SMILES,Shiga inhibitor,Pf growth 96h,Marburg entry inh,CHX counter,Pf growth 48h,LASV entry inh
O=C(Nc1ccc2c(c1)oc1ccccc12)c1ccc(Br)o1,.,.,.,.,/,?
CCn1c2ccccc2c2cc(NC(=O)CSc3nnc(-c4ccc(OC)c(OC)c4)n3N)ccc21,.,?,?,.,?,.
Cc1cc(/C=N/n2cnnc2)c(C)n1-c1ccccc1,.,/,.,.,.,.
O=C(NCC1CCCO1)C(c1ccc(F)cc1)N(CCCN1CCOCC1)C(=O)c1ccc(-c2ccccc2)[nH]1 (configuration not stated),.,.,?,.,13µM,.
CCN(CCNCC(O)COCc1ccc(Cl)cc1)c1cccc(C)c1 (configuration not stated),.,?,?,.,8.28µM,?
Cc1ccc(NC(=O)c2ccc(Cl)c(S(=O)(=O)N3CCCCC3)c2)nc1,/,10.4µM,/,/,9.28µM,/
Cc1ccc(OCC(=O)NCCO)cc1C,.,1.3µM,.,.,/,.
C(=C\n1nnc2ccccc21)/c1ccc[nH]1,/,.,/,/,.,/
CCOc1ccc(-c2nnc(SCC(=O)c3ccc(F)cc3)n2-c2ccccc2)cc1,/,/,.,/,/,.
Cc1ccc(SCCN2CCN(C)CCC2=O)cc1,77,.,/,28!,.,/
O=C(CSc1nnc(CNC(=O)c2c(F)cccc2Cl)o1)c1ccccc1,.,9.28µM,.,.,.,.
CSc1ccc(CN2CCC(C(=O)NCc3ccc(C)cc3)CC2)cc1,.,.,16µM,.,.,?
